Reference: publication PMC7862700, “An all-to-all approach to the identification of sequence-specific readers for epigenetic DNA modifications on cytosine”

Legend:
Experiment in all cases: DAPPL (digital affinity profiling via proximity ligation, sequencing); 10 mM Tris-HCl pH 7.5, 50 mM NaCl, 1 mM DTT, 4% glycerol, room temperature, 30 min; GST-TFs on glutathione beads, 16-mer random dsDNA library, 0.1% formaldehyde crosslink after washing; high values mean tight binding
Settings in all cases: protein: recombinant; tags: N-terminal GST; dsDNA, one strand shown
FLI1 = molecular target: T1, FLI1 (Homo sapiens, UniProt Q01543 1-452)
T1 sequence: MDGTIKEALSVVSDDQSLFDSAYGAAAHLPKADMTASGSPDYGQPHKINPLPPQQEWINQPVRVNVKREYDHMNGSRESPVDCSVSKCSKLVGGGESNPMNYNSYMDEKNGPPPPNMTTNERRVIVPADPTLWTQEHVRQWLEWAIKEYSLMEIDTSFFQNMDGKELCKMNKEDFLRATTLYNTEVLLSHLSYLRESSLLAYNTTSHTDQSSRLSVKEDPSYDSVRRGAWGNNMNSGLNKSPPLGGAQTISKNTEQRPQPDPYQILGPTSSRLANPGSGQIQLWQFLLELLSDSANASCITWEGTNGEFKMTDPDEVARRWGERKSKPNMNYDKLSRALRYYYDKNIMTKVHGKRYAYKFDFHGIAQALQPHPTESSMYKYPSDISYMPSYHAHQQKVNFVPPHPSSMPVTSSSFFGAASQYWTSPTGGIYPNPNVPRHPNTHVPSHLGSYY
Outline: (§1)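 Binding signal is given per hexamer as its read frequency for a factor divided by its frequency in the tag-only sample. GST-fused human transcription factors were expressed in yeast, captured on glutathione beads, barcoded with DNA and pooled with that sample, then incubated with 200 nmole of a 16-mer random double-stranded DNA library in Tris/NaCl/DTT/glycerol buffer for 30 min at room temperature. The pools were then washed, crosslinked, proximity-ligated, amplified by PCR and sequenced on an Illumina NextSeq500.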

ELK1 = molecular target: T2, ELK1 (Homo sapiens, UniProt P19419 1-428)
T2 sequence: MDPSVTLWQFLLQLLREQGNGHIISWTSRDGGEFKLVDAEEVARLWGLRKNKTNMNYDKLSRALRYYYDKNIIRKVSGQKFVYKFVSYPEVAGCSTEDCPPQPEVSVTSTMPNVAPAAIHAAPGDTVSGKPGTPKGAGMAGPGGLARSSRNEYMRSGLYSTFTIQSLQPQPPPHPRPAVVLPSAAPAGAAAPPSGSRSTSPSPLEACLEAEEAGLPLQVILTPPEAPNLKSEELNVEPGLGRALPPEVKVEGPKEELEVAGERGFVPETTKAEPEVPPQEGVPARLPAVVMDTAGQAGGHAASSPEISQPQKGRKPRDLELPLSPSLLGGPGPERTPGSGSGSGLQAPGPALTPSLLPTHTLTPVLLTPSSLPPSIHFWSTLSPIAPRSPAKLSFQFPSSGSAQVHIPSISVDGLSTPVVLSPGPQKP
Outline: as §1

GABPA = molecular target: T3, GABPA (Homo sapiens, UniProt Q06546 1-454)
T3 sequence: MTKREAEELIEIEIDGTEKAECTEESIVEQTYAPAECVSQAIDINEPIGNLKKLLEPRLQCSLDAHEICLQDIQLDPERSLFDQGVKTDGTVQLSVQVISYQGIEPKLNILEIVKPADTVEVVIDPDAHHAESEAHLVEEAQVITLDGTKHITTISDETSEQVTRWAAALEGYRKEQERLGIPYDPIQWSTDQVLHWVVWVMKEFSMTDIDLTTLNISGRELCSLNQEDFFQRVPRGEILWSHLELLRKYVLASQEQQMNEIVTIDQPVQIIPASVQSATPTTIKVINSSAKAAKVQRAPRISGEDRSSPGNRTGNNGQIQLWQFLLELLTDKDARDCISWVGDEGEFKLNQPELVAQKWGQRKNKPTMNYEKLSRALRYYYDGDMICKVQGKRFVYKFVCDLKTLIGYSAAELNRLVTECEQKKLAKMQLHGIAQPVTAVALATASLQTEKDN
Outline: as §1

ERG = molecular target: T4, ERG (Homo sapiens, UniProt P11308 1-479)
T4 sequence: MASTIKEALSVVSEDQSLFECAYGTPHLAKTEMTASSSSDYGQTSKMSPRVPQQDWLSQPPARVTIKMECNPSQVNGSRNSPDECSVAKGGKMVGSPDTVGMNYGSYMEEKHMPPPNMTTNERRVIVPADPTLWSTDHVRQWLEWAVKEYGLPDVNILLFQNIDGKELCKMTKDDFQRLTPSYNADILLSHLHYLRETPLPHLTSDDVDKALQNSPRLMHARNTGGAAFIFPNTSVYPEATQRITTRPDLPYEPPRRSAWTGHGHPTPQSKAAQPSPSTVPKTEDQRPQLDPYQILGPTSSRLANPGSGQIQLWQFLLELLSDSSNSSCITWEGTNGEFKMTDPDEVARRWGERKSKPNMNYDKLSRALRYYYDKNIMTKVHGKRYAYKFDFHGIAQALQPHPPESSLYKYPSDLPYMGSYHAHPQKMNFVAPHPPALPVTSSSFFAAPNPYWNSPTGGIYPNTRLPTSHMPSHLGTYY
Outline: as §1

ELF1 = ELF1 (Homo sapiens, UniProt P32519 1-619)
Outline: as §1

EHF = molecular target: T5, EHF (Homo sapiens, UniProt Q9NZC4 1-300)
T5 sequence: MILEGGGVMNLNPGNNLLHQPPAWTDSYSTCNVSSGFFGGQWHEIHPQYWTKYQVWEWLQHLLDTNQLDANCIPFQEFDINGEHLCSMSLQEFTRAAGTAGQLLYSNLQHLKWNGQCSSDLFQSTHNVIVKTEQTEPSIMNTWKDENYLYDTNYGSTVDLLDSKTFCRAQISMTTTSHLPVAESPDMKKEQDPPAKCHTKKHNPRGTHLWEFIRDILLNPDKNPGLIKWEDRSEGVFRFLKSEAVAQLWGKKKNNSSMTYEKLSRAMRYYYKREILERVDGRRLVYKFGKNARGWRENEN
Outline: as §1

SPI1 = SPI1 (Homo sapiens, UniProt P17947 1-270)
Outline: as §1

SPIB = SPIB (Homo sapiens, UniProt Q01892 1-262)
Outline: as §1

ETV5 = ETV5 (Homo sapiens, UniProt P41161 1-510)
Outline: as §1

SPIC = molecular target: T6, SPIC (Homo sapiens, UniProt Q8N5J4 1-248)
T6 sequence: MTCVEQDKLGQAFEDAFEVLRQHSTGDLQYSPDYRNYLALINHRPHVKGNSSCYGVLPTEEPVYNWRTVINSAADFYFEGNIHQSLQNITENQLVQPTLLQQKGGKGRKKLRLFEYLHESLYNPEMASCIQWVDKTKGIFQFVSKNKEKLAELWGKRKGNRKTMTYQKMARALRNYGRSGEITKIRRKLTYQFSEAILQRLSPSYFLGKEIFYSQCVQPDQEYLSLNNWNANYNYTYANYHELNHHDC
Outline: as §1

ELF4 = ELF4 (Homo sapiens, UniProt Q99607 1-663)
Outline: as §1

ETV1 = ETV1 (Homo sapiens, UniProt P50549 1-477)
Outline: as §1

ETS2 = molecular target: T7, ETS2 (Homo sapiens, UniProt P15036 1-469)
T7 sequence: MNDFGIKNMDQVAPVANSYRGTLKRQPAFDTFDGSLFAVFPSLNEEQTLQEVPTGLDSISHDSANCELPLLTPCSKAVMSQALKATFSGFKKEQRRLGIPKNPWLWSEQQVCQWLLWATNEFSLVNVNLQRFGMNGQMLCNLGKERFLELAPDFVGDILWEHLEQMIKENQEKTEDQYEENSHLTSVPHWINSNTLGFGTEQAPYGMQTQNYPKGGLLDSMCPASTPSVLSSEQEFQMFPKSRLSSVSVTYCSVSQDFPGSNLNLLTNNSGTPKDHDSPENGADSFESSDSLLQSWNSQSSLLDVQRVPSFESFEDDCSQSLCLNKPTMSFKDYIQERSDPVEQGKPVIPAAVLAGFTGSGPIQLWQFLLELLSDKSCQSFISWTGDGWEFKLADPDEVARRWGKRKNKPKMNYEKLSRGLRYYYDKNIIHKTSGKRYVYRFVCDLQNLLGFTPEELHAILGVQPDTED
Outline: as §1

ELF5 = molecular target: T8, ELF5 (Homo sapiens, UniProt Q9UKW6-2 1-255)
T8 sequence: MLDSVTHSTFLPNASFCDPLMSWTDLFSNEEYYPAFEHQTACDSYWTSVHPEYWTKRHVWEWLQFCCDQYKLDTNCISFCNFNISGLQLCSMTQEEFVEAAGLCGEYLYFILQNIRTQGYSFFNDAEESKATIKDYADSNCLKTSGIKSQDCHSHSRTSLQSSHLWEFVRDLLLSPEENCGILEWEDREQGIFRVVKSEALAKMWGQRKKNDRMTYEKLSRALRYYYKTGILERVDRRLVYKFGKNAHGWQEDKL
Outline: as §1

ETV3 = molecular target: T9, ETV3 (Homo sapiens, UniProt P41162-2 1-143)
T9 sequence: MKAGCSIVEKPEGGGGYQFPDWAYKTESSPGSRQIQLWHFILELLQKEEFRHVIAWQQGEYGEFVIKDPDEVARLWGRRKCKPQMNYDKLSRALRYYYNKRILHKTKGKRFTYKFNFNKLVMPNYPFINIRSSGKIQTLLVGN
Outline: as §1

ETV5, sequence (P41161 whole entry): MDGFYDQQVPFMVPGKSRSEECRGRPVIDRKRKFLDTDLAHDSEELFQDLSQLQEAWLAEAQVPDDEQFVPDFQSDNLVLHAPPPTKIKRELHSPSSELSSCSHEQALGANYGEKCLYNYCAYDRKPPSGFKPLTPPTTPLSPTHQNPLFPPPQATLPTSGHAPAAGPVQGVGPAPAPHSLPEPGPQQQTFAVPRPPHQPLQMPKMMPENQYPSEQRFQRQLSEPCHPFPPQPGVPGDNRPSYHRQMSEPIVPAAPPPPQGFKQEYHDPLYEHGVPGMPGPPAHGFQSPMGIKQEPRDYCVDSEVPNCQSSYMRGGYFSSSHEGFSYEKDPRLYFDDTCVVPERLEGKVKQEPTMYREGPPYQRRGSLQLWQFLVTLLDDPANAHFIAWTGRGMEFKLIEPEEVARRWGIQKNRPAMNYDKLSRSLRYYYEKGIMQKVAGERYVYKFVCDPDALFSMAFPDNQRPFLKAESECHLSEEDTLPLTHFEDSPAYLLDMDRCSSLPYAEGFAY
ELF4, sequence (Q99607 whole entry): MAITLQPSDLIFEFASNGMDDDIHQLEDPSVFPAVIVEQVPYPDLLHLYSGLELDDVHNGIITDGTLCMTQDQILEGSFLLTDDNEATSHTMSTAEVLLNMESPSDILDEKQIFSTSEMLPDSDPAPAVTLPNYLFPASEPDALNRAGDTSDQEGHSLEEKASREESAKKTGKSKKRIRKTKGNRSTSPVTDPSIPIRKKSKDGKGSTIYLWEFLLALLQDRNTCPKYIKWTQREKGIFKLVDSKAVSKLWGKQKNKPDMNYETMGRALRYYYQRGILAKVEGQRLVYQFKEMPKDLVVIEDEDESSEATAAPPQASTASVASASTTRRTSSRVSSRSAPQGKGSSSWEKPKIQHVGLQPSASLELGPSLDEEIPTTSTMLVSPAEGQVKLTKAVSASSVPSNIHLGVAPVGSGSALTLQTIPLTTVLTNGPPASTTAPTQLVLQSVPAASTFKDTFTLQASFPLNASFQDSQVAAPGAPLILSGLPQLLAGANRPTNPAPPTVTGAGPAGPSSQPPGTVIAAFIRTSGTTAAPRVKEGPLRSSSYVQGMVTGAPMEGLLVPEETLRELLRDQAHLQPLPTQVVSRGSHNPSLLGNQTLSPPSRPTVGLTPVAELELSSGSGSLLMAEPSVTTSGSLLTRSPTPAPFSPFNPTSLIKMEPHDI
ELF1, sequence (P32519 whole entry): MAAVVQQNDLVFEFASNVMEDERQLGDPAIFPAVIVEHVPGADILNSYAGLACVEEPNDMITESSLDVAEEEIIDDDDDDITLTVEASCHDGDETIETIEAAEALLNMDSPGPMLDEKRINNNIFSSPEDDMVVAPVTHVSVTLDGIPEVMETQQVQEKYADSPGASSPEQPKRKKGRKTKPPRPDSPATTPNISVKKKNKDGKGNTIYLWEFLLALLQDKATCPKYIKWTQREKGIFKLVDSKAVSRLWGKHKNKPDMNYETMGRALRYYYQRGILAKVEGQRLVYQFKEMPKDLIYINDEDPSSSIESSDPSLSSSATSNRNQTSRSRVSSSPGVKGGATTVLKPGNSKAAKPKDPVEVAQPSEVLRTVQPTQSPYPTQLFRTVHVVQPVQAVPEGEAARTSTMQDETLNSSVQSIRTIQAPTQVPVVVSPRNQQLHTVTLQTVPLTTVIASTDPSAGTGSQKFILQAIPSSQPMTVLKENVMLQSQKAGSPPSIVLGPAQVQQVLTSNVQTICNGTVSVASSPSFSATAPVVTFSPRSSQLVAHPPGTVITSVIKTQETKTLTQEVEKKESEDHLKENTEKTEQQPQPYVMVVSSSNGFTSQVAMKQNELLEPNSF
ETV1, sequence (P50549 whole entry): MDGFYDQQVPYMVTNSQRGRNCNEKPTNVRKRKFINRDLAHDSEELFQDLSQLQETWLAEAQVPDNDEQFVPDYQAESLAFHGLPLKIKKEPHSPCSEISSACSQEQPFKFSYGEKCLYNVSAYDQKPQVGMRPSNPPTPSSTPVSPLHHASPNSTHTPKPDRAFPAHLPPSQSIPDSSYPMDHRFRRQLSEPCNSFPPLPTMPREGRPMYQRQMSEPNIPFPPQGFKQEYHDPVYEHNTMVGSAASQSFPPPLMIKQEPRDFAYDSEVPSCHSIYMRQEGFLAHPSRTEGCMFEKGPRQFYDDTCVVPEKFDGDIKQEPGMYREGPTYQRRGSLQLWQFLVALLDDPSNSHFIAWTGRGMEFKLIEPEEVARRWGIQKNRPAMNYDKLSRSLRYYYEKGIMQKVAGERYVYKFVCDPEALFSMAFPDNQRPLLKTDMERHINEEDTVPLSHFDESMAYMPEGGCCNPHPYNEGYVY
SPIB, sequence (Q01892 whole entry): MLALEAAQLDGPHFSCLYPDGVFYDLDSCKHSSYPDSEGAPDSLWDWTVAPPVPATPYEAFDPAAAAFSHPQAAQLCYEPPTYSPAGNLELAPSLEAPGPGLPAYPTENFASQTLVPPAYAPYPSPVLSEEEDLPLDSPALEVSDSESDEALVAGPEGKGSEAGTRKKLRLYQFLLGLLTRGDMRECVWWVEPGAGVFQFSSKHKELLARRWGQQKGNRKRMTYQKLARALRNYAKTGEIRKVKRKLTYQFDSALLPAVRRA

Sequence: AAGGGT
- binding signal (FLI1): 1 fold enrichment (6-mer frequency, TF over GST control)
- binding signal (ELK1): 1.01 fold enrichment (6-mer frequency, TF over GST control)
- binding signal (GABPA): 1.01 fold enrichment (6-mer frequency, TF over GST control)
- binding signal (ERG): 1 fold enrichment (6-mer frequency, TF over GST control)
- binding signal (ELF1): 1.01 fold enrichment (6-mer frequency, TF over GST control)
- binding signal (EHF): 1.01 fold enrichment (6-mer frequency, TF over GST control)
- binding signal (SPI1): 1.05 fold enrichment (6-mer frequency, TF over GST control)
- binding signal (SPIB): 1.04 fold enrichment (6-mer frequency, TF over GST control)
- binding signal (ETV5): 1.05 fold enrichment (6-mer frequency, TF over GST control)
- binding signal (SPIC): 1.08 fold enrichment (6-mer frequency, TF over GST control)
- binding signal (ELF4): 1.01 fold enrichment (6-mer frequency, TF over GST control)
- binding signal (ETV1): 1.05 fold enrichment (6-mer frequency, TF over GST control)
- binding signal (ETS2): 1.07 fold enrichment (6-mer frequency, TF over GST control)
- binding signal (ELF5): 1.04 fold enrichment (6-mer frequency, TF over GST control)
- binding signal (ETV3): 1.05 fold enrichment (6-mer frequency, TF over GST control)
